This note sets out measurements from PubChem BioAssay.

The structures appear in SMILES notation. Active and inactive are the calls of the source.

Experiment [1] concerns Plasmodium falciparum Sir2 (PF13_0152, Sir2A). Nature of the experiment: Plasmodium falciparum Sir2A binding compounds – biochemical, small-molecule microarray, 635 nm fluorescence, primary screen (AID 1098).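 Further: score merges spot fluorescence intensity with its signal-to-noise ratio.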 Conditions: fluorescence 635 nm, higher = more signal.
Experiment [2] is described as follows: probe aDKK1 binding to arrayed compounds – biochemical, biotinylated probe, 635/667 nm fluorescence, primary screen (AID 1099).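 Further: score merges 667nm spot fluorescence with signal to noise across triplicate slides; reference of the scale not given here.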 Conditions: small-molecule microarray, higher = more signal.
Experiment [3] in a line: probe aCHRDL2 binding to arrayed compounds – biochemical, biotinylated probe, 635/667 nm fluorescence, primary screen (AID 1100). Conditions: small-molecule microarray, higher = more signal.
Experiment [4] can be described thus: change in splice reporter luminescence, either direction, cell-based, HEK293, spliceosome inhibition project, primary screen (AID 1101).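 Further: HEK293 cells carrying a splicing-competent luciferase reporter gene; test concentration not given here.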 Conditions: HEK293 splicing luciferase reporter, 24 h, higher = more signal, called active from +8 up or from −8 down. A general note: Reporter assays use an easily measured gene product as a stand-in for the process of interest.

For experiment [5], the target named is Fibroblast growth factor 10 (Homo sapiens) (UniProt O15520). Nature of the experiment: compounds binding fibroblast growth factor 10 – biochemical, small-molecule microarray, 635 nm fluorescence, primary screen (AID 1102). Conditions: FGF10 binding, fluorescence 635 nm, higher = more signal.
Fibroblast growth factor 10 (Homo sapiens), sequence (O15520 whole entry, looked up): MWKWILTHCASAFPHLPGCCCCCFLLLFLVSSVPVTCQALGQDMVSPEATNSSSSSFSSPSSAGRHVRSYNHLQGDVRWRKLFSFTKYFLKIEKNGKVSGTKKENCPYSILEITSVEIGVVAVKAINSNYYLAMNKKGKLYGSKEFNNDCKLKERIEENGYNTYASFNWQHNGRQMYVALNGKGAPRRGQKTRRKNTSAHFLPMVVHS
Experiment [6] concerns glycogen synthase kinase-3 (GSK3A per assay name; protocol says GSK3B). Put plainly: compounds binding glycogen synthase kinase-3 – biochemical, small-molecule microarray, 635 nm fluorescence, GSK3A, primary screen (AID 1103). Further: the record names both GSK3A and GSK3B. Conditions: fluorescence 635 nm, higher = more signal.
Experiment [7] has as its target Epidermal growth factor receptor (Homo sapiens) (UniProt P00533). Put plainly: compounds binding epidermal growth factor receptor – biochemical, small-molecule microarray, 635 nm fluorescence, primary screen (AID 1104).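 Further: score merges 667 nm emission intensity with spot signal to noise over triplicate slides.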 Conditions: EGFR binding, higher = more signal.
The target in experiment [8] is Follistatin-related protein 3 (Homo sapiens) (UniProt O95633). Nature of the experiment: compounds binding follistatin-related protein 3 – biochemical, small-molecule microarray, 635 nm fluorescence, primary screen (AID 1105).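 Further: score merges emission near 667 nm and signal to noise per printed spot across three slides.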 Conditions: FSTL3 binding, higher = more signal.
Follistatin-related protein 3 (Homo sapiens), sequence (O95633 whole entry, looked up): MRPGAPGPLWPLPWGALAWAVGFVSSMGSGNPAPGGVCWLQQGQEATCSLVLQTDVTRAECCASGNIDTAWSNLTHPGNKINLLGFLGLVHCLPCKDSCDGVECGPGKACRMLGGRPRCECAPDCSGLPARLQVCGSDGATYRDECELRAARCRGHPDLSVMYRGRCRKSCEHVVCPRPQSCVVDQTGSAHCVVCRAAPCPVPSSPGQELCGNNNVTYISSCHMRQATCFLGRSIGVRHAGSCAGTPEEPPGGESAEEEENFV
In experiment [9] the target is Dickkopf-related protein 1 (Homo sapiens) (UniProt O94907). Put plainly: small molecules binding DKK1 protein – biochemical, small-molecule microarray, 635 nm fluorescence scan, primary screen (AID 1106).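 Further: score merges emission near 667 nm with signal to noise over three replicate slides.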 Conditions: higher = more signal.
Dickkopf-related protein 1 (Homo sapiens), sequence (O94907 whole entry, looked up): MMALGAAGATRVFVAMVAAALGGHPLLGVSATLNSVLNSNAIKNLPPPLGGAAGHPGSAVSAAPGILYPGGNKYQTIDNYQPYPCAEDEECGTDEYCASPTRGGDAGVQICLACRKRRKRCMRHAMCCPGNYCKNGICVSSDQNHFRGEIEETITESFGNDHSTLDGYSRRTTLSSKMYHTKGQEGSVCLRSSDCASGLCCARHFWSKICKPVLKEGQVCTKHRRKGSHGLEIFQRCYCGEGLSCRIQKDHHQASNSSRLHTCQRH
For experiment [10], the system named is Inhibin beta A chain (activin A). Nature of the experiment: small molecules binding activin A – biochemical, small-molecule microarray, 635 nm fluorescence scan, primary screen (AID 1107).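 Further: mouse activin A protein probed at 4.33 µg/mL on printed slides; score merges bound-protein fluorescence near 667 nm with spot signal-to-noise.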 Conditions: INHBA, higher = more signal.

Epidermal growth factor receptor (Homo sapiens), sequence (P00533 whole entry, looked up): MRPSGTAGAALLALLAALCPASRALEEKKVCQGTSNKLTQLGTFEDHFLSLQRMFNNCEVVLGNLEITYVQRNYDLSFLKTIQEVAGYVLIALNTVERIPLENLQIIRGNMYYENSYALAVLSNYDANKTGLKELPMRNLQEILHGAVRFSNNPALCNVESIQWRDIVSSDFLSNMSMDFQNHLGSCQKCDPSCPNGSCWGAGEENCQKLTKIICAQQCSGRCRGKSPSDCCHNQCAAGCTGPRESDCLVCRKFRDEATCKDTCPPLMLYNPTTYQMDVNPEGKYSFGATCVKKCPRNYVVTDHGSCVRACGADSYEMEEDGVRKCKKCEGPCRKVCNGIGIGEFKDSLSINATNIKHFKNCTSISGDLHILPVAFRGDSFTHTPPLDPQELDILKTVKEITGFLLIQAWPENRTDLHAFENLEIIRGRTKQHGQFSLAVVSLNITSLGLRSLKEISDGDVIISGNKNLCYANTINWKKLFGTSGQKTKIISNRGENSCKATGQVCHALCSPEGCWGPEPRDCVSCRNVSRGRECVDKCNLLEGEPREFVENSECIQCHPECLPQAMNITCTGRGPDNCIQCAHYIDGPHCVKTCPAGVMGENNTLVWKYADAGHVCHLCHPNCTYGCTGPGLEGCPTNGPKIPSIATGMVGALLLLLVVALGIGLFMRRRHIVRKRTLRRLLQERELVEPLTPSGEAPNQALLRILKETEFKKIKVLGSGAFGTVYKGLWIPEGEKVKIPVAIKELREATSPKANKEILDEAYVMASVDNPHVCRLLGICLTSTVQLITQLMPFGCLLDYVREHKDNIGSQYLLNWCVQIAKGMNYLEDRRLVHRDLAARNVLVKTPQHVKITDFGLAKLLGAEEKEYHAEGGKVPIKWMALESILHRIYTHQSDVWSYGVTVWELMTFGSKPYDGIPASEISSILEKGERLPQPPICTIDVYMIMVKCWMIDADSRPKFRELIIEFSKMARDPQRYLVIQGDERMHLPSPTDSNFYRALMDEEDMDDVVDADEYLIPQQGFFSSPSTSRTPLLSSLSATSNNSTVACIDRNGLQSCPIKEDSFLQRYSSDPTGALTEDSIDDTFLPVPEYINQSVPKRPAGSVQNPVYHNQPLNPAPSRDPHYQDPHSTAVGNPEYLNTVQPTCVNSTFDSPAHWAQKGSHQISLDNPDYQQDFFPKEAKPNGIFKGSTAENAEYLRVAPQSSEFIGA

Take `CN1C(=O)C2C=CC(C(O)c3cccs3)N(Nc3ccccc3)C2C1=O` (stereo not given): the composite z-score is 0.748 in [1]; 0.168 in experiment [2]; 0.272 in experiment [3]; 0.765 in experiment [5]; 0.0802 in experiment [6]; 0.007 in experiment [7]. Also, the composite z-score is 0.174 in experiment [8], -0.0478 in experiment [9] and 0.693 in experiment [10]. Moreover, the z-score in experiment [4] was 1.46 (inactive).
For the compound `CC(C)C(CO)N1C(=O)[C@@H]2[C@H]3C(=O)OCC=C[C@H]3OC23C=CCN(C(C)C)C(=O)[C@@H]13` (stereo not given in full), the composite z-score in experiment [1] was -0.542; in experiment [2] it was -0.202; in experiment [3], -0.25; in experiment [5], -0.321; in [6], 0.269; in experiment [7] it was 0.0755. Further, the composite z-score in experiment [8] was 0.354; in experiment [9], 0.254; in experiment [10] it was 0.756. In addition, in experiment [4], the z-score was 0.181 (inactive).
`CC(C)C[C@@H]1NC(=O)[C@@H]2C[C@H](C(=O)NCCCCCN)[C@H](c3cccc(OCCO)c3)N2C1=O`: the composite z-score is 1.44 in experiment [1]; -0.0704 in experiment [2]; 0.527 in experiment [3]; 0.272 in experiment [5]; 0.685 in [6]; -0.26 in experiment [7]. Besides, the composite z-score came out at 0.627 in [8], 0.387 in experiment [9] and 0.842 in [10]. For the same compound, the z-score in [4] was -1.08 (inactive).
Consider `COC(=O)[C@@]1(Cc2ccccc2)[C@H]2c3cc(C(=O)N(C)C)n(CCSCCO)c3C[C@H]2CN1C(=O)c1ccccc1`, for which the composite z-score was 0.751 in experiment [1]; 0.692 in [2]; 0.829 in experiment [3]; 0.3 in experiment [5]; -0.205 in experiment [6]; -0.348 in experiment [7]. Also, the composite z-score was -0.353 in experiment [8], -0.772 in experiment [9] and 0.442 in experiment [10]. For the same compound, the z-score in experiment [4] is -1.48 (inactive).
`COc1ccc([Si](C)(C)[C@H]2[C@H](CCO)O[C@@]3(C(=O)N(Cc4ccc(N5C(=O)COc6ccccc65)cc4)c4ccccc43)[C@@H]2C)cc1`: the composite z-score in experiment [1] was 0.0297; in [2], -0.0813; in experiment [3], 0.812; in [5], -0.712; in [6], -1.01; in [7] it was -0.95. The composite z-score in [8] was -0.534; in experiment [9], -0.297; in [10] it was -0.515. Moreover, in experiment [4], the z-score is -1.15 (inactive).
For `NCCCCCNC(=O)[C@@H]1C[C@@H]2C(=O)N[C@@H](Cc3ccccc3)C(=O)N2[C@@H]1c1cccc(OCCO)c1`, the composite z-score in [1] was 1.14; in experiment [2], 0.53; in experiment [3] it was 0.359; in experiment [5], 0.519; in experiment [6], 0.232; in [7], -0.235. Besides, the composite z-score in [8] was -0.374; in experiment [9], 0.378; in experiment [10], 0.619. For the same compound, the z-score in [4] is -0.0581 (inactive).
For the compound `COCCOC(=O)N1C(=O)[C@@]2(c3cc(C#CC4=CCCCC4)ccc31)[C@H](C(N)=O)[C@H]1C(=O)O[C@H](c3ccccc3)[C@H](c3ccccc3)N1[C@@H]2c1ccc(OCCO)cc1`, the composite z-score in experiment [1] is 0.497; in experiment [2], -0.504; in experiment [3], -0.091; in experiment [5], 1.31; in experiment [6], 1.1; in experiment [7], 0.0883. Further, the composite z-score came to 1.22 in experiment [8], 0.553 in experiment [9] and 0.052 in experiment [10]. Further, in experiment [4], the z-score was 0.497 (inactive).
Take `CCOC(=O)[C@H]1CC=C2CC1C(=O)N1CCC[C@@H]1[C@@H]2O[Si](C)(C)C(C)(C)C` (stereo not given in full): the composite z-score in [1] was -0.105; in experiment [2], -0.539; in [3], -1.04; in [5], -0.997; in experiment [6] it was -1.22; in [7] it was -0.265. Also, the composite z-score in experiment [8] was -1.02; in experiment [9], -0.177; in experiment [10], 0.928. For the same compound, the z-score in experiment [4] is 0.582 (inactive).
For `CS(=O)(=O)CCOC(=O)C1=CC(CCCO)=CC(c2ccc(CN3CCCC3)cc2)N(Cc2cc3c(cc2Br)OCO3)C=C1C(=O)OCCS(C)(=O)=O` (stereo not given), the composite z-score in experiment [1] amounted to 1.52; in experiment [2] it was 0.525; in experiment [3] it was 0.555; in experiment [5], 1.2; in experiment [6], 1.27; in [7], 0.422. The composite z-score in experiment [8] amounted to 0.634; in [9], 0.232; in [10], 1.29. Also, the z-score in experiment [4] is -0.9 (inactive).
On to `[N-]=[N+]=NCc1ccccc1[C@H]1OC(c2ccc(OCCCO)cc2)=N[C@@]1(Cc1ccccc1)C(=O)NCc1ccccc1`, for which the composite z-score turned out to be 0.173 in [1]; 0.646 in experiment [2]; 0.894 in [3]; 0.672 in experiment [5]; 1.27 in [6]; 0.169 in experiment [7]. In addition, the values for the composite z-score in experiment [8], in experiment [9] and in experiment [10] were 0.231, -0.238 and -0.151, respectively. For the same compound, the z-score in experiment [4] is 1.09 (inactive).
For the compound `COCCOC(=O)N1C(=O)[C@@]2(c3cc(C#Cc4ccc(OC)cc4)ccc31)[C@H](c1ccccc1OCCO)N1[C@H](c3ccccc3)[C@H](c3ccccc3)OC(=O)[C@H]1[C@@H]2C(=O)N1CCN(c2ncccn2)CC1`, the composite z-score in experiment [1] is 0.864; in experiment [2], -0.0148; in [3] it was 0.116; in experiment [5], 0.743; in experiment [6], 0.806; in [7] it was 0.339. Moreover, the figures for the composite z-score in experiment [8], in experiment [9] and in [10] were 0.369, 0.27 and 0.345, respectively. In experiment [4], the z-score is -0.0173 (inactive).
On to `O=C1O[C@H](c2ccccc2)[C@H](c2ccccc2)N2[C@H]1[C@@H](C(=O)O)[C@]1(C(=O)Nc3ccc(C#CCCO)cc31)[C@H]2c1ccc(O)cc1`, for which the composite z-score in experiment [1] was 0.218; in experiment [2] it was 1.13; in experiment [3], 1.14; in experiment [5], -0.378; in [6] it was -0.222; in experiment [7], -0.289. Moreover, the composite z-score in experiment [8] was -0.321; in experiment [9] it was -0.572; in experiment [10], 1.18. In [4], the z-score is -0.765 (inactive).
On to `C=CCNC(=O)[C@H]1[C@@H]2C(=O)O[C@@H](c3ccccc3)[C@@H](c3ccccc3)N2[C@@H](c2ccc(OCCO)cc2)[C@]12C(=O)Nc1ccc(C#CC3=CCCCC3)cc12`, for which the composite z-score in experiment [1] is 1.25; in experiment [2], -0.488; in experiment [3], 0.171; in experiment [5], 0.929; in experiment [6], 1.05; in experiment [7], 0.293. Moreover, the composite z-score was found to be 0.881 in experiment [8], 0.183 in experiment [9] and 0.543 in experiment [10]. Further, in experiment [4], the z-score is -1.24 (inactive).
Consider `C=CCN1C(=O)[C@]2(O[C@H](CCO)[C@@H]([Si](C)(C)c3ccc(OC)cc3)[C@@H]2C)c2cc(N3CCCCC3=O)ccc21`, for which the composite z-score in experiment [1] came to 0.914; in [2] it was 0.0375; in experiment [3], 0.0217; in experiment [5] it was 0.849; in experiment [6], 0.549; in [7], 0.286. The composite z-score turned out to be 0.918 in [8], 0.147 in [9] and 0.247 in experiment [10]. Further, the z-score in experiment [4] is -1.69 (inactive).
For `CCOC(=O)C[C@H]1[C@H](OC(=O)c2ccc(C(=O)c3ccccc3)cc2)[C@@H](NC(=O)c2ccc(-c3ccccc3)cc2)c2cc(OCCCO)ccc2N1C(=O)c1ccccc1`, the composite z-score in experiment [1] was 0.82; in experiment [2], -0.222; in experiment [3], -0.387; in experiment [5], 0.994; in [6], 0.477; in [7] it was 0.515. Also, the results for the composite z-score in experiment [8], in [9] and in [10] were 0.723, 0.321 and -0.144, respectively. In experiment [4], the z-score was 0.475 (inactive).
